From PubChem BioAssay

assay: E. coli acrAB mutant growth effects, primary screen, E. coli filamentation inducers, strain DRC39, OD650, 24 h (AID 1178); conditions: higher = more signal, called active from +8 up or from −8 down;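 note: growth measured as culture turbidity by optical density at 650 nm; test concentration not given here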

z-score, inactive:
CC1(C)OC[C@@]23C=C(Br)[C@@H](C[C@H]12)[C@@]1(CO1)C3=O -0.509
CN1C(=O)C2C=CC(C(O)c3ccc(-c4ccccc4)s3)N(Nc3ccccc3)C2C1=O (stereo unspecified) 0.243
C=C(COC)/C(=C/C[C@H](OC(=O)c1ccncc1)c1ccc(OCCO)cc1)c1cc(C(=O)OC)ccc1OC -0.0988
COCCn1c(C(=O)N2CCCC2)cc2c1C[C@H]1CN(C(=O)c3ccccc3)[C@@](Cc3ccccc3)(C(=O)OC)[C@@H]21 -0.16
CCC[C@@H]1C=C(C(=O)OCC)[C@H](c2ccccc2)N1S(=O)(=O)c1ccc(C)cc1 -0.213
COCC(=C=CC[C@@H](O)c1cccc(OCCO)c1)C[C@@H](O)COCc1ccccc1 0.481
CC(C)[C@@H](C(=O)O)n1cc(-c2ccccc2)nn1 0.0178
CN(C)CCCCNC(=O)[C@H]1C[C@H]2C(=O)NCC(=O)N2[C@H]1c1cccc(OCCO)c1 0.779
[N-]=[N+]=NCc1ccccc1C[C@]1(C(=O)N2CCOCC2)N=C(c2ccc(OCCCO)cc2)O[C@H]1c1ccccc1CN=[N+]=[N-] 1.67
C=CCNC(=O)[C@@H]1[C@H]2C(=O)O[C@H](c3ccccc3)[C@H](c3ccccc3)N2[C@H](c2ccccc2OCCO)[C@@]12C(=O)N(C(=O)OCCOC)c1ccc(C#CCCO)cc12 0.251
CC(C)=CCN(C(=O)C#Cc1ccccc1)[C@H](CO)c1ccccc1 0.163
